PubChem BioAssay AID1240 (Sanford-Burnham Center for Chemical Genomics, 2008)
The whole screen tested about 50,000 compounds, of which about 800 (1.6%) showed an effect of 50% or more. Only a selection was taken, and strong results are over-represented in it overall.

molecular target: Bcl-2-like protein 10 (Homo sapiens) (UniProt Q9HD36); assay: Phenotype converters, Bcl-B/TR3 peptide binding displacement, primary biochemical FP (AID 1240); conditions: GST-Bcl-B / FITC-TR3 peptide fluorescence polarization; stronger effect = higher value; compound at 3.75 mg/L;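 note: 0% = Bcl-B with tracer peptide and DMSO and 100% = tracer peptide lacking Bcl-B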
Sequence (Q9HD36 whole entry, looked up): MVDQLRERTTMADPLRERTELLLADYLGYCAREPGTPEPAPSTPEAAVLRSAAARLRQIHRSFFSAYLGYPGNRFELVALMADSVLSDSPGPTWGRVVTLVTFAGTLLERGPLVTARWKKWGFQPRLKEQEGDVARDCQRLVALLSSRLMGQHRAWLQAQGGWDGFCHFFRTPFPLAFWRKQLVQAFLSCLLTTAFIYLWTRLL

SMILES	displacement [%]
CCOC(=O)c1c(NC=O)sc2c1CCC2	-2.1
CC1CCN(Cc2c(O)ccc3c4c(c(=O)oc23)CCC4)CC1	12.8
O=C1C2ON(c3ccc(Cl)cc3)C(c3cccs3)C2C(=O)N1c1cccc(C(F)(F)F)c1 (centres undefined)	-18.1
CCc1cc2c(C)cc(=O)oc2cc1OC(C)=O	10.1
CCCCOc1ccc(C(=O)O/N=C2/CCc3cc(OC)ccc32)cc1	2
O=C(CSc1n[nH]c(=O)[nH]c1=O)c1ccc(Cl)cc1	-6.1
O=C(COc1ccc(I)cc1)N/N=C/c1ccc(-c2ccc([N+](=O)[O-])cc2)o1	59
CC(C)OC(=O)c1ccc(NC(=O)c2cccc(Br)c2)cc1	69.2
Cc1cccc(-c2noc(-c3ccc(C)c([N+](=O)[O-])c3)n2)c1	76.1
C#CCn1cc(/C=C2\C(=O)NC(=O)N(c3ccc(C)cc3)C2=O)c2ccccc21	66.4
O=C(CCN1C(=O)c2ccccc2C1=O)NC1CCCC1	8.5
C=CCN1C(=O)/C(=C\c2ccc(OCc3ccccc3)cc2)SC1=S	11.4
O=C(Nc1cccc(-c2nc3ccccc3s2)c1)c1ccc(-c2ccc([N+](=O)[O-])cc2)o1	70
CC(=O)Nc1nonc1-c1nc2ccccc2n1Cc1ccc([N+](=O)[O-])cc1	8.1
O=C(COc1ccccc1Cl)NNC(=O)c1ccccn1	-13
CN1CCN(CC(=O)N2CCn3c4c(c5cc(C6CCCCC6)ccc53)CCCC42)CC1 (centres undefined)	60.9
C/C(O)=C/c1nc2ccc([N+](=O)[O-])cc2nc1/C=C(/C)O	17.3
O=C1NC(=Nc2cccnc2)S/C1=C\c1cccc(F)c1	146
O=C(Nc1ccc(NC(=O)c2ccc(-c3ccc(Cl)cc3Cl)o2)cc1)c1ccccc1	83.5
COc1ccc(N2C(=O)NC(=O)/C(=C\c3ccc(C)cc3)C2=O)cc1	-6
Cc1ccccc1NC(=O)c1cc(-c2ccccc2)nc2c(Cl)cccc12	-13.6
N#C/C(=C\c1ccc(-c2ccccc2[N+](=O)[O-])o1)C(=O)Nc1cccc(Br)c1	-6.3
O=c1/c(=C\c2ccc(OCc3cccc4ccccc34)cc2)sc2nc3ccccc3n12	11.6
CCN1C(=O)/C(=C\c2cccc(OCc3cccc4ccccc34)c2)SC1=S	4.6
Cc1ccc(-c2nc(N/N=C/c3ccccc3O)c3ccccc3n2)cc1	76.2
Cc1cc(Br)cc2c1NC(=O)C21OCCO1	-4.3

SMILES	displacement [%]
CCCC(=O)Nc1ccc2c(c1)Cc1ccccc1-2	-1.1
COc1ccc(Oc2coc3cc(OC(C)=O)ccc3c2=O)cc1	11.2
COc1cc(/C=C/c2[nH]c(=O)[nH]c(=O)c2[N+](=O)[O-])cc(Br)c1OCc1ccccc1	15.6
O=c1c2ccccc2nc(/C=C/c2cccc([N+](=O)[O-])c2)n1-c1cccc2ccccc12	5
O=C(O)CCN1C(=O)/C(=C/c2cn(-c3ccccc3)nc2-c2cccs2)SC1=S	-14.1
Cc1cc(/C=C2\C(=O)NC(=O)N(c3cccc(F)c3)C2=O)c(C)n1C	18.4
CC(=O)OC1(C#CCl)CCCCC1	-8.7
Cc1ccc(-c2[nH]n3c(=O)c4c(nc3c2C)CCCC4)cc1	-2.2
C=CCN1C(=O)/C(=C\c2ccccc2OCc2ccc(Cl)cc2)SC1=S	23.3
CCOC(=O)C1=CN(c2ccc(F)cc2)C=C(C(=O)OCC)C1c1cc(OC)c(OC)c(OC)c1	-2.3
N#C/C(=C\c1cn(CC(=O)Nc2ccccc2)c2ccccc12)C(=O)NCc1ccccc1	61.2
COC(=O)c1cc(C(=O)Nc2cc(C)ccn2)cc([N+](=O)[O-])c1	3.9
Nc1nnc2c(n1)-c1ccccc1C2=O	1
O=C(CCCN1C(=O)/C(=C\c2cccs2)SC1=S)Nc1nccs1	114
N#C/C(=N/Nc1cccc(C(F)(F)F)c1)c1nc(-c2ccccc2)cs1	-4.4
O=C(O)c1c(F)c(F)c(F)c(F)c1-c1ccc(Cl)cc1	11.8
COc1ccc(/C=C2/C=C(c3ccccc3)OC2=O)cc1	-15.2
COC(=O)c1c(N)sc(C(=O)Nc2ccccc2OC)c1C	1.7
CCOc1cc(/C=C2/SC(=S)N(CC)C2=O)cc(Br)c1OCCOc1cccc(OC)c1	92.3
CCOC(=O)C1=C(O)/C(=C/c2ccc(-c3ccccc3)cc2)SC1=Nc1ccc(OC)cc1	-6
O=C(c1ccc(N2CCN(C(=O)c3ccccc3F)CC2)cc1)c1cccc(F)c1	-53.4
O=C(O)C(Cc1ccccc1)n1c(O)c(/C=C2\C=Nc3ccccc32)sc1=S (centres undefined)	-2.3
O=C(/C=C/c1ccc(-c2ccc(Cl)cc2)o1)c1ccccc1	41.8
COc1cc(/C=C2\C=C(c3ccc(Cl)cc3)OC2=O)c([N+](=O)[O-])cc1OC	-11.8
COc1cc(/C=C2\SC(=S)N(CC(=O)O)C2=O)cc(OC)c1OC	-4
COC(=O)c1cc(-c2ccc(OC)cc2)nc2ccc(Br)cc12	-4.1

SMILES	displacement [%]
COc1ccc(C2Nc3ccccc3C(=O)N2Cc2ccco2)cc1COc1c(C)cccc1C (centres undefined)	-10.4
O=c1/c(=C/c2ccc(C(F)(F)F)cc2)sc2nc3ccccc3n12	2
Cc1ccc(/C(O)=C/c2nc3ccccc3[nH]c2=O)o1	130
CCc1ccc(-c2csc(N3N=C(c4cccs4)CC3c3ccc(F)cc3)n2)cc1 (centres undefined)	0.2
Cc1cc(/C=C2/SC(=O)NC2=O)c(C)n1-c1cccc(Cl)c1	18.6
CCOC(=O)c1c(NC(=O)CC2SC(N)=NC2=O)sc2c1CCCC2 (centres undefined)	6.3
COc1ccc(/C=C(/C#N)c2nc(-c3ccc(Br)cc3)cs2)cc1OC	101
O=C(CSc1nc(-c2ccccc2)c(-c2ccccc2)o1)Nc1nccs1	106
Cc1cc(/C=C2\C(=O)NC(=O)N(C)C2=O)c(C)n1-c1ccc(N(C)C)cc1	124
Cc1ccc(N2CC(C(=O)Nc3ccccc3Br)CC2=O)cc1 (centres undefined)	11.9
COc1cc(/C=N/NC(N)=O)ccc1OCC(=O)N1CCCCC1	-4.4
CN(C)c1ccc(CC2(CC(=O)c3ccccc3)C(=O)c3ccccc3C2=O)cc1	1.8
COc1ccc(C2CC(=O)C3=C(C2)Nc2ccccc2NC3c2cccc(OC)c2OC)cc1OC (centres undefined)	-3.7
Cc1ccc(-c2nc3ccccc3o2)cc1NC(=O)c1cccc(Cl)c1	17
C/C(=N\N=C1\NC(=O)C(CC(=O)Nc2ccccc2C(F)(F)F)S1)c1ccco1 (centres undefined)	-7.9
C=CCN1C(=O)/C(=C\c2ccc(-c3cccc(Cl)c3)o2)SC1=S	1.4
Cc1ccc(Cc2cnc(NC(=O)c3cccc([N+](=O)[O-])c3)s2)cc1	26.3
CCOC(=O)C1=C(C)N=c2s/c(=C\c3ccc(NC(C)=O)cc3)c(=O)n2C1c1ccccc1 (centres undefined)	-24.8
COc1cccc(NS(=O)(=O)c2ccc(OC)c(Br)c2)c1	-4.6
O=C(N/N=C/c1cccnc1)c1ccco1	18.4
COc1ccc(CCN2C(=O)/C(=C\c3ccc(C(C)C)cc3)SC2=S)cc1OC	-0.4
O=C(Nc1ccc(Cl)c(-c2nc3ccccc3o2)c1)c1cccc(F)c1	-5.1
CCc1ccc(-n2c(C)cc(/C=C3/SC(=S)NC3=O)c2C)cc1	63
CC(C)COc1ccc(C(=O)Nc2ccc(Cl)cc2)cc1	13.1
Cc1cccc(OCCn2cc(/C=C3/SC(=S)N(C)C3=O)c3ccccc32)c1	15.1
Cc1ccc(N2CCCCC2)c2c1C(=O)c1ccccc1C2=O	1.1

SMILES	displacement [%]
Cc1cc(C=C2C(=O)c3ccccc3C2=O)c(C)n1-c1cccc([N+](=O)[O-])c1	11.8
CC(=O)N/C(=C\c1ccc(F)cc1)C(=O)NC(C(=O)O)C(C)C (centres undefined)	81.8
CC(Oc1ccc2oc(-c3ccccc3)c(C(=O)O)c2c1)C(=O)O (centres undefined)	59.2
COc1ccc(NC(=O)/C(=C\c2ccccc2OC)NC(=O)c2ccccc2OC)cc1	3
COc1cc(/C=C2\SC(NC(C)=O)=NC2=O)cc2sc(=O)oc12	24.7
NC(=O)SCC(=O)Nc1ccccc1O	4.9
N#C/C(=C\c1ccc(-c2cccc([N+](=O)[O-])c2)o1)C(=O)N1CCOCC1	-3.5
O=C1NC(=Nc2ccc(O)cc2)S/C1=C\c1ccc(F)cc1	7.7
O=C(CSc1nnc(-c2ccncc2)n1-c1ccccc1)c1ccc(F)cc1	-2.7
Cc1c(NC(=O)/C=C/c2cccc([N+](=O)[O-])c2)cccc1-c1nc2ncccc2o1	74.8
O=C(Nc1ccc2oc(-c3ccncc3)nc2c1)c1cccnc1	61.6
O=c1oc2ccccc2nc1/C=C(\O)c1cccs1	61.3
O=C(Cn1cc(/C=C2\SC(=O)NC2=O)c2ccccc21)Nc1ccccc1	-4.9
COc1ccc(N2C(=O)C3C4C=CC(C4=C(C)C)C3C2=O)cc1 (centres undefined)	120
CCOc1cccc(-c2cc(C(=O)Nc3cc(C)ccn3)c3ccccc3n2)c1	2
Cc1ccc2[nH]c(O)c(N=NC(=O)c3cc4ccccc4nc3C)c2c1	5.5
Cc1c(C(=O)O)cccc1-n1c(=O)c2cc3c(=O)n(-c4cccc(C(=O)O)c4C)c(=O)c3cc2c1=O	14
CCOc1ccc(C=C2C(=O)NC(=O)NC2=O)cc1OCC	14.1
CC(C)NC(=O)COc1ccc(C=C2C(=O)NC(=O)NC2=O)cc1	1.8
COc1cccc(/C=C(\C#N)c2nc(-c3ccc(Br)cc3)cs2)c1	-7.3
CCOC(=O)c1c(-c2ccc(C)cc2)csc1NC(=O)C(C)(C)C	7.5
CC(=O)Nc1cccc(NS(=O)(=O)c2ccccc2)c1	9.1
O=C(c1ccccc1)N1CCN(c2nc(-c3ccccc3)c3cc(Cl)ccc3n2)CC1	10.6
COc1ccc(CCNC(=O)C(=O)Nc2ccc3c(c2)OCCO3)cc1OC	3.4
COC(=O)c1ccccc1NC(=O)c1cc(-c2ccc(OC)cc2OC)nc2ccccc12	-3
C=CCN1C(=O)/C(=C\c2ccc3c(c2)OCO3)C(=O)NC1=S	4.4
